Rango dissoc inh – inhibition of RanGTP-driven Rango-importin beta dissociation. 340,000 tested, 0.071% active. Biochemical FRET Rango-importin beta, RanGTP-induced dissociation. AID 540253. O95149+P62826. Potency, µM (titrated, usually from 46.1 µM), inactives show at the highest dose activity change, negative = inhibition; calls by dose curve; further: % of control where 0% means no effect; nearly all actives have a fitted effect of over 45% in size
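Two FRET readings bracket the reaction: one 5 min after compound meets Rango–importin beta, another 45 min after RanGTP-RCC1 (0.6 uM Ran, 0.2 uM RCC1, 2 mM GTP) is added. Only the second defines inhibition.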
PGK inhibitor – inhibitors of T. brucei phosphoglycerate kinase; PGK/GAPDH coupled, Kinase-Glo luminescence, 60 min; Potency, µM (highest dose often 57.5 µM), without a hit: at the top dose activity change, negative = inhibition, most hits filed as inhibitors; 380,000 tested, 0.043% active; AID 602233; further: on the % scale 0 is the no-effect control and ±100 the full control effect; nearly all actives have a fitted effect of over 60% in size
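Luminescent ATP detection (Kinase-Glo Plus) follows a 60-minute room-temperature incubation, with wells lacking PGK as controls. Buffer: 100 mM TEA (pH 7.6), 5 mM MgCl2, 0.01% Tween-20. Coupling enzyme GAPDH (100 nM final) supplies unstable 1,3-BPG in-well.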
ELG1 repair inh – inhibitors of ELG1-dependent DNA repair in HEK293T cells | AID 504467 | Potency, µM (titrated, usually from 46.1 µM), for the others: at the top dose activity change, negative = inhibition, most hits filed as inhibitors | 330,000 tested, 2.3% active | HEK293T ELG1-luciferase reporter, luminescence, 16 h; DNA damage induced by 5-fluorouridine; further: on the % scale 0 is the no-effect control and ±100 the full control effect; nearly all actives have a fitted effect of over 55% in size
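DMSO vehicle served as the neutral condition. Each well held 2,000 cells given 5-fluorouridine plus compound; after 16 hr at 37 °C/5% CO2, ONE-Glo was added and luciferase measured 30 min later.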
PKM2 activator – PKM2 (human) enzyme activation; P14618; purified PKM2, Kinase-Glo ATP luminescence, activation; response scale: 0% is enzyme alone, no compound; Potency, µM (doses to about 57.5 µM), for the others: at the top dose activation, most hits filed as activators; 260,000 tested, 0.34% active; AID 1631; further: on the % scale 0 is the no-effect control and ±100 the full control effect; nearly all actives have a fitted effect of over 55% in size
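Purified hPK-M2 (>95% pure) converted ADP (0.1 mM final) to ATP with 0.5 mM PEP in 50 mM imidazole pH7.2, KCl, MgCl2, Tween 20, BSA; 1 h at room temperature. ATP detected by Kinase-Glo luminescence.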
Rango-impB inh – prevents formation of the Rango-importin beta complex; 340,000 tested, 0.031% active; AID 540263; Rango CFP/YFP FRET sensor + importin beta, 45 min; Potency, µM (series often up to 92.2 µM), for the others: top-dose inhibition of complex formation; calls by dose curve;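 further: 0% = DMSO wells and 100% = buffer wells lacking importin beta; nearly all actives have a fitted effect of over 15% in size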
Target sequence (Q14974 whole entry, looked up): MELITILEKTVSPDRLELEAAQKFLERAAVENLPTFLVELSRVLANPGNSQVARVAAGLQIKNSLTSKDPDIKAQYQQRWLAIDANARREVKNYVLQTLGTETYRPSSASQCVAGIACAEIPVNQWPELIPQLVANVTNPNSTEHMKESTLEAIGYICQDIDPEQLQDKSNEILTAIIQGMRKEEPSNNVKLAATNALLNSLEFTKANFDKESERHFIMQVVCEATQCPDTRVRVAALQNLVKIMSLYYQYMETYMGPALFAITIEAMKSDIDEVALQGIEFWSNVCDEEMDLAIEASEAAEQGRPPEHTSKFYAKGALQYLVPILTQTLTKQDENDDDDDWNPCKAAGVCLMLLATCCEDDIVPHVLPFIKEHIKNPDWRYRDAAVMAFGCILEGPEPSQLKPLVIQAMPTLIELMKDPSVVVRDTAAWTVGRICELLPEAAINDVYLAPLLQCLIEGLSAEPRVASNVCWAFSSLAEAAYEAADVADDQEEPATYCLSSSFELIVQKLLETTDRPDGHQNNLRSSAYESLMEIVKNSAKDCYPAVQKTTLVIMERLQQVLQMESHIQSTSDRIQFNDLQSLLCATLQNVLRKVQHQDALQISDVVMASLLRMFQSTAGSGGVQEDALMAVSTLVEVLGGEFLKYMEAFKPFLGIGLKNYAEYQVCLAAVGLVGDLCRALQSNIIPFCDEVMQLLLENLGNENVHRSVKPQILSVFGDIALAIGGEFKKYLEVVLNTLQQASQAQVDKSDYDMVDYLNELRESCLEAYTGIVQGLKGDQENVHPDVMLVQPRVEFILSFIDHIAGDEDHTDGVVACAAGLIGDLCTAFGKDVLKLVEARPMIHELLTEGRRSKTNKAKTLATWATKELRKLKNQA
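FRET biosensor Rango (snurportin 1 IBB between N-terminal EYFP and C-terminal Cerulean), 50 nM in PBS/1 mM DTT/0.02% Tween-20/0.1% BSA, preincubated 5 min RT with compound; 0.125 microM importin beta added, 45 min RT, CFP/YFP FRET ratio read.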
Tb PFK inh-1 – T. brucei PFK enzyme inhibition | T. brucei PFK, ADP-Glo luminescence | Potency, µM (series often up to 57.5 µM), for inactives: at the top dose activity, negative = inhibition, hits mostly inhibitors | 330,000 tested, 0.17% active | AID 485367;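 further: 0% = uninhibited 1x PFK enzyme wells and -100% = no-enzyme wells; nearly all actives have a fitted effect of over 60% in size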
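In TEA buffer at pH 8.0 with 5 mM MgCl2, enzyme (1.25 nM) converted F6P (0.5 mM) and ATP (0.1 mM) for 45 min at room temperature. ADP product was read by luciferase luminescence.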
Tb PFK KinaseGlo – orthogonal confirmation of T. brucei phosphofructokinase inhibitors. shares compounds with Tb PFK inh-1. Tb PFK enzyme, ATP depletion, Kinase-Glo Plus luminescence. Potency, µM (series often up to 57.5 µM), without a hit: at the top dose inhibition. 1,100 tested, 47% active; calls by dose curve; further: nearly all actives have a fitted effect of over 60% in size
Tb PFK inh-2 – validation of T. brucei phosphofructokinase inhibitors | shares compounds with Tb PFK inh-1 | purified T. brucei PFK, ADP-Glo luminescence, 45 min | Potency, µM (titrated, usually from 57.5 µM), without a hit: at the highest dose activity change, negative = inhibition, hits mostly inhibitors | 1,100 tested, 41% active;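 further: plate controls were full PFK enzyme control for no effect and no enzyme control for full effect; nearly all actives have a fitted effect of over 60% in size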
Numbers without * were called inactive. This is a sample that favours compounds with a hit; in the whole collection about 2.4% have one here. Unless noted, the call rests on the fitted dose curve; in most records, active means well fitted curve in the direction sought with a large enough effect; inconclusive means small, poorly fitted or top-dose-only effect, or another doubt; inactive means no such curve, though single readings can be large; an effect the other way counts as inactive or inconclusive. Potency means the concentration at half of the fitted maximal effect.

What do the screens show for `Cc1cccc(OCC(=O)N2CCN(CCc3ccccn3)CC2)c1`?
PGK inhibitor: -6%

Results for CCOC(=O)c1c(C)n(Cc2ccc3c(c2)OCO3)c2ccc(O)cc12 ?
Rango dissoc inh: 13%; PGK inhibitor: inactive; ELG1 repair inh: inconclusive; PKM2 activator: 15%; Rango-impB inh: -1%; Tb PFK inh-1: -4%

What do the screens show for `O=[N+]([O-])c1cc(F)c(N2CCCCC2)cc1Br`?
Rango dissoc inh: -14%; PGK inhibitor: inactive; ELG1 repair inh: 19%; PKM2 activator: -6%; Rango-impB inh: 1%; Tb PFK inh-1: -1%

How did CN(C)C(=O)Oc1ccc(OCc2nc3ccccc3[nH]2)cc1 do in these assays?
Rango dissoc inh: 28%; PGK inhibitor: inconclusive; ELG1 repair inh: inconclusive; PKM2 activator: -70%; Rango-impB inh: 1%; Tb PFK inh-1: -29%

What do the screens show for `Cc1ccccc1-n1c(/C=C/c2ccc(O)cc2)nc2ccccc2c1=O`?
PGK inhibitor: -7%

Results for N#C/C(=C\c1ccc([N+](=O)[O-])cc1)c1nc(C2CC2)cs1 ?
Rango dissoc inh: -11%; PGK inhibitor: 0%; ELG1 repair inh: inconclusive; PKM2 activator: 2%; Rango-impB inh: inconclusive; Tb PFK inh-1: 2%

How did CC(C)CNC(=O)c1cccc(NC(=O)c2ccc(Cl)c([N+](=O)[O-])c2)c1 do in these assays?
Rango dissoc inh: 3%; PGK inhibitor: 7%; ELG1 repair inh: inconclusive; PKM2 activator: 12%; Rango-impB inh: 1%; Tb PFK inh-1: 24µM*; Tb PFK KinaseGlo: 11µM*; Tb PFK inh-2: 21µM*

What do the screens show for `C[C@H](CO)N1C[C@H](C)[C@@H](CN(C)Cc2ccc(Cl)c(Cl)c2)Oc2c(NC(=O)c3ccncc3)cccc2C1=O`?
Rango dissoc inh: 10%; PGK inhibitor: -3%; ELG1 repair inh: inconclusive; Rango-impB inh: -3%; Tb PFK inh-1: 0%

Results for COc1cc(/C=C(\C#N)c2nc3ccccc3s2)cc([N+](=O)[O-])c1O ?
Rango dissoc inh: 6%; PGK inhibitor: inconclusive; ELG1 repair inh: inconclusive; PKM2 activator: -5%; Rango-impB inh: 2%; Tb PFK inh-1: inconclusive; Tb PFK KinaseGlo: -27%; Tb PFK inh-2: inconclusive

What do the screens show for `O=C(COc1ccc2ccccc2c1)NNC(=O)c1cccs1`?
Rango dissoc inh: -5%; PGK inhibitor: inactive; ELG1 repair inh: 7%; PKM2 activator: -1%; Rango-impB inh: -1%; Tb PFK inh-1: inconclusive; Tb PFK KinaseGlo: -31%; Tb PFK inh-2: inconclusive

How did CC1=NN(CCC#N)C(=O)/C1=C/c1ccc(N(C)C)cc1 do in these assays?
Rango dissoc inh: 5%; PGK inhibitor: -7%; ELG1 repair inh: 10%; PKM2 activator: -9%; Rango-impB inh: 1%; Tb PFK inh-1: 21µM*; Tb PFK KinaseGlo: 11µM*; Tb PFK inh-2: 27µM*

High-throughput results: PubChem, National Center for Advancing Translational Sciences (NCATS)
